Laboratory results from publication PMC7862700, “An all-to-all approach to the identification of sequence-specific readers for epigenetic DNA modifications on cytosine”.

Key:
Experiment in all cases: DAPPL (digital affinity profiling via proximity ligation, sequencing); 10 mM Tris-HCl pH 7.5, 50 mM NaCl, 1 mM DTT, 4% glycerol, room temperature, 30 min; GST-TFs on glutathione beads, 16-mer random dsDNA library, 0.1% formaldehyde crosslink after washing; high values mean tight binding
FLI1 = biological target: T1, FLI1 (Homo sapiens, UniProt Q01543 1-452); conditions: protein: recombinant; tags: N-terminal GST; dsDNA, one strand shown
T1 sequence: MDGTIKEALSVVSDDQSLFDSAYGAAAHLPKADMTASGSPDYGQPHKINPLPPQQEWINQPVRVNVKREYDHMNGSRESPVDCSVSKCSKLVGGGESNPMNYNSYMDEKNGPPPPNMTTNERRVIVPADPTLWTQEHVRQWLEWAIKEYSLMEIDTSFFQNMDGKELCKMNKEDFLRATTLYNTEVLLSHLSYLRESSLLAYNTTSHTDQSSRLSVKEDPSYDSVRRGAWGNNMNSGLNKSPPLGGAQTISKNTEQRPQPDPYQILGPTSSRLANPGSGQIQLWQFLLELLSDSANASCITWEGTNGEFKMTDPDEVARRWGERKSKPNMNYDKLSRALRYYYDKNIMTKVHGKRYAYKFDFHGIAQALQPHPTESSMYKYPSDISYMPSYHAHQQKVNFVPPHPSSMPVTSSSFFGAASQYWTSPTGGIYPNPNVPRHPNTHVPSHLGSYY
In short: (§1)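 Human transcription factors carrying a GST fusion were produced in yeast, bound to glutathione beads, tagged with DNA barcodes and pooled together with a tag-only sample. Each pool was held with 200 nmole of a random double-stranded 16-mer DNA library in Tris/NaCl/DTT/glycerol buffer for 30 min at room temperature, then washed, crosslinked in 0.1% formaldehyde, proximity-ligated with BsaI/T4 ligase (1 h, 37 °C), PCR-amplified and sequenced on an Illumina NextSeq500. Binding signal is the read frequency of each hexamer for a given factor divided by its frequency in the tag-only sample.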

ELK1 = biological target: T2, ELK1 (Homo sapiens, UniProt P19419 1-428); conditions: protein: recombinant; tags: N-terminal GST; dsDNA, one strand shown
T2 sequence: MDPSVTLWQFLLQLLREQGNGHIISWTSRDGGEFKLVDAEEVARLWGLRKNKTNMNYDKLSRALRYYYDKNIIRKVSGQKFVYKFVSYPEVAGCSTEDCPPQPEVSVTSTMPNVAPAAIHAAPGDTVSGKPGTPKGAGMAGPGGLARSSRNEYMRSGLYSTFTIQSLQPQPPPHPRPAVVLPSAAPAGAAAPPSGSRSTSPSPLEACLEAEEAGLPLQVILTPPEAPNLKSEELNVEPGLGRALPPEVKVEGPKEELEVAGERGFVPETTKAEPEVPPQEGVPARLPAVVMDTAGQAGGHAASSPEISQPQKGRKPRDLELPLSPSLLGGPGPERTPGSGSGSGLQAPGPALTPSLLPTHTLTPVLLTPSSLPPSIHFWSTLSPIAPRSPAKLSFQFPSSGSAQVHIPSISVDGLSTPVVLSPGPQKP
In short: as §1

GABPA = biological target: T3, GABPA (Homo sapiens, UniProt Q06546 1-454); conditions: protein: recombinant; tags: N-terminal GST; dsDNA, one strand shown
T3 sequence: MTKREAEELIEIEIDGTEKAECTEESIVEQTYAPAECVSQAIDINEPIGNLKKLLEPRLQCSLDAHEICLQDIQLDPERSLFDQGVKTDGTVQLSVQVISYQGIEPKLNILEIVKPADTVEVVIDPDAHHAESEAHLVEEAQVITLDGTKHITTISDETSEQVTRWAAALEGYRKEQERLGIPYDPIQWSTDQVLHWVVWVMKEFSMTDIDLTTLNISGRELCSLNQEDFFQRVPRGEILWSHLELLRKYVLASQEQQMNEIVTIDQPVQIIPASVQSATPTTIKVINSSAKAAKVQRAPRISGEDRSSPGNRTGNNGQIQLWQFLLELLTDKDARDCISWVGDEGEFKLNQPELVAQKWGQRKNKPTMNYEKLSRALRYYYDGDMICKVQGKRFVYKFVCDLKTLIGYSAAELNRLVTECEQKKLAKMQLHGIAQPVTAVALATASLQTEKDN
In short: as §1

ERG = biological target: T4, ERG (Homo sapiens, UniProt P11308 1-479); conditions: protein: recombinant; tags: N-terminal GST; dsDNA, one strand shown
T4 sequence: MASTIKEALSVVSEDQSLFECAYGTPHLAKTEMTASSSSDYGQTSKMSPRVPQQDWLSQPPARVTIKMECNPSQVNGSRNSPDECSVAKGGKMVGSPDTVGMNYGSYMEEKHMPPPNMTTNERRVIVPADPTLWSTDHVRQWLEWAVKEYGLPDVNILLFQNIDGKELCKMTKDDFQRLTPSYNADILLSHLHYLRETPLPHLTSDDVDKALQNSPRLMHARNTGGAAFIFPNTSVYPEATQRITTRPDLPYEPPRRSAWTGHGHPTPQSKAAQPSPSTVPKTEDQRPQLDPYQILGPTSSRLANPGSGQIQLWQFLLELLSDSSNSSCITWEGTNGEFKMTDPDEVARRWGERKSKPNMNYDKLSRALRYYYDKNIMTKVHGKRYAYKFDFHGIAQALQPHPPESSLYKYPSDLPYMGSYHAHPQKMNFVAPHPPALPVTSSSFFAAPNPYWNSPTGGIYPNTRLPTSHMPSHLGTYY
In short: as §1

ELF1 = ELF1 (Homo sapiens, UniProt P32519 1-619); conditions: protein: recombinant; tags: N-terminal GST; dsDNA, one strand shown
In short: as §1

EHF = biological target: T5, EHF (Homo sapiens, UniProt Q9NZC4 1-300); conditions: protein: recombinant; tags: N-terminal GST; dsDNA, one strand shown
T5 sequence: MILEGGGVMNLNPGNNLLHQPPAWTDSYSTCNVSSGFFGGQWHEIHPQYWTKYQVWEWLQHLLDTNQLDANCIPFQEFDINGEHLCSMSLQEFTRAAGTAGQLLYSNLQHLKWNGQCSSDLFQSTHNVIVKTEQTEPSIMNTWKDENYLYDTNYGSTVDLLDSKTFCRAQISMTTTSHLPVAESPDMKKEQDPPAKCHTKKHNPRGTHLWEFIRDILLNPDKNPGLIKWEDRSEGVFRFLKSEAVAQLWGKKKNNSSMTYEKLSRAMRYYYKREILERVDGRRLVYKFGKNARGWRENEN
In short: as §1

SPI1 = SPI1 (Homo sapiens, UniProt P17947 1-270); conditions: protein: recombinant; tags: N-terminal GST; dsDNA, one strand shown
In short: as §1

SPIB = SPIB (Homo sapiens, UniProt Q01892 1-262); conditions: protein: recombinant; tags: N-terminal GST; dsDNA, one strand shown
In short: as §1

ELK3 = biological target: T6, ELK3 (Homo sapiens, UniProt P41970 1-407); conditions: protein: recombinant; tags: N-terminal GST; dsDNA, one strand shown
T6 sequence: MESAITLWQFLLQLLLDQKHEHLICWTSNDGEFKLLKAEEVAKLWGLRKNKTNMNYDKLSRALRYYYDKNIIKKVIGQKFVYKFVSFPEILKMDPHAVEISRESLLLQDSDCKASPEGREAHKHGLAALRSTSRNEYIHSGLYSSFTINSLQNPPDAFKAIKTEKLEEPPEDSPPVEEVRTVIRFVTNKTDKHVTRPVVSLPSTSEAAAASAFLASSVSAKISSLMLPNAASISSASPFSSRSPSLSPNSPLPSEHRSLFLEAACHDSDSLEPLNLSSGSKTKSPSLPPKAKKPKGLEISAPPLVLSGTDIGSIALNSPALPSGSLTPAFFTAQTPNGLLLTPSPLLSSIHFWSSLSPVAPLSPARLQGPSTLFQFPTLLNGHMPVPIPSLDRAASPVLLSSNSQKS
In short: as §1

FEV = biological target: T7, FEV (Homo sapiens, UniProt Q99581 1-238); conditions: protein: recombinant; tags: N-terminal GST; dsDNA, one strand shown
T7 sequence: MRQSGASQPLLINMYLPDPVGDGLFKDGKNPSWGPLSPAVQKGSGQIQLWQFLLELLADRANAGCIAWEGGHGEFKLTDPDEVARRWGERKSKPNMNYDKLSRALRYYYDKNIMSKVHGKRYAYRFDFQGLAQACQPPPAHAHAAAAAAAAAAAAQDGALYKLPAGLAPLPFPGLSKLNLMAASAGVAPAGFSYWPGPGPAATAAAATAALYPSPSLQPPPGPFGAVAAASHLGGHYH
In short: as §1

ETV5 = ETV5 (Homo sapiens, UniProt P41161 1-510); conditions: protein: recombinant; tags: N-terminal GST; dsDNA, one strand shown
In short: as §1

HSF1 = HSF1 (Homo sapiens, UniProt Q00613 1-529); conditions: protein: recombinant; tags: N-terminal GST; chain copies: 3; dsDNA, one strand shown
In short: as §1

SPIC = biological target: T8, SPIC (Homo sapiens, UniProt Q8N5J4 1-248); conditions: protein: recombinant; tags: N-terminal GST; dsDNA, one strand shown
T8 sequence: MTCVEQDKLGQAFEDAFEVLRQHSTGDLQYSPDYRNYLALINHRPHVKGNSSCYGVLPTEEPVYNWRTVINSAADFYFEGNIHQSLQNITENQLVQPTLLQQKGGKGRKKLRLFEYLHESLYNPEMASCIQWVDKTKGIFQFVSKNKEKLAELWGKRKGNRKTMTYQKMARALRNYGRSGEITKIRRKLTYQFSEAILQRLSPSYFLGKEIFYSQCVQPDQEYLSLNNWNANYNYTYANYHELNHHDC
In short: as §1

ELF4 = ELF4 (Homo sapiens, UniProt Q99607 1-663); conditions: protein: recombinant; tags: N-terminal GST; dsDNA, one strand shown
In short: as §1

ELK4 = biological target: T9, ELK4 (Homo sapiens, UniProt P28324-2 1-405); conditions: protein: recombinant; tags: N-terminal GST; dsDNA, one strand shown
T9 sequence: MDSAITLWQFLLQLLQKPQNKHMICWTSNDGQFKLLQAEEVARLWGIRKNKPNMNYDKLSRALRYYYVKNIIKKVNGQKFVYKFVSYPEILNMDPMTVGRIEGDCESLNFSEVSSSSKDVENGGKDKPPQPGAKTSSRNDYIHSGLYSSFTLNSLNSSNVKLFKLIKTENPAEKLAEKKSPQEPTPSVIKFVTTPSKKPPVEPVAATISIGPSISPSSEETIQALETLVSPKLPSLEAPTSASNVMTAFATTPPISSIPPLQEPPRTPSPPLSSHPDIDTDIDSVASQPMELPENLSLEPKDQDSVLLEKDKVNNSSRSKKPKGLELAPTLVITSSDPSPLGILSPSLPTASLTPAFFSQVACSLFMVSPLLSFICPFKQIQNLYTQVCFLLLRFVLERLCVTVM
In short: as §1

ETV2 = biological target: T10, ETV2 (Homo sapiens, UniProt O00321 1-342); conditions: protein: recombinant; tags: N-terminal GST; dsDNA, one strand shown
T10 sequence: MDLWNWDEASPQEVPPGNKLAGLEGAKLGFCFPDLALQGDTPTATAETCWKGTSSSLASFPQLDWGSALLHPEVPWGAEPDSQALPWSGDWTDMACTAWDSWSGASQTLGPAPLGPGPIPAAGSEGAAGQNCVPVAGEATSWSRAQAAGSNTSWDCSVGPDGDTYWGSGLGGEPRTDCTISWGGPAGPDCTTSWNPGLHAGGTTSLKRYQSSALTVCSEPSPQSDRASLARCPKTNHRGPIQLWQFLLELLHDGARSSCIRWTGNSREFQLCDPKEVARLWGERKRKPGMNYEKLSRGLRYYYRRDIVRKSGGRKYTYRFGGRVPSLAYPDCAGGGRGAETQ
In short: as §1

ELF3 = biological target: T11, ELF3 (Homo sapiens, UniProt P78545 1-371); conditions: protein: recombinant; tags: N-terminal GST; dsDNA, one strand shown
T11 sequence: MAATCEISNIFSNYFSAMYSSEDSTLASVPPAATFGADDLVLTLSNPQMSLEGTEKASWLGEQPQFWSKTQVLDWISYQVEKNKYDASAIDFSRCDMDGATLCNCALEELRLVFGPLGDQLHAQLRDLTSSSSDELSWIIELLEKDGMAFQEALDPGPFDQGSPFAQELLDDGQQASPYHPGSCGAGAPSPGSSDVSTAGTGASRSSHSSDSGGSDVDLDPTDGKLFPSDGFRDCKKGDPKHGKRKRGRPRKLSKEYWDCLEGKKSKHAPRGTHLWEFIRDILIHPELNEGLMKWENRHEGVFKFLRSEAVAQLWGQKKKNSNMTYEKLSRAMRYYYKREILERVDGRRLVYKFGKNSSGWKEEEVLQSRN
In short: as §1

CRX = CRX (Homo sapiens, UniProt O43186 1-299); conditions: protein: recombinant; tags: N-terminal GST; dsDNA, one strand shown
In short: as §1

ETV1 = ETV1 (Homo sapiens, UniProt P50549 1-477); conditions: protein: recombinant; tags: N-terminal GST; dsDNA, one strand shown
In short: as §1

Sequence of ELF4 (Q99607 whole entry): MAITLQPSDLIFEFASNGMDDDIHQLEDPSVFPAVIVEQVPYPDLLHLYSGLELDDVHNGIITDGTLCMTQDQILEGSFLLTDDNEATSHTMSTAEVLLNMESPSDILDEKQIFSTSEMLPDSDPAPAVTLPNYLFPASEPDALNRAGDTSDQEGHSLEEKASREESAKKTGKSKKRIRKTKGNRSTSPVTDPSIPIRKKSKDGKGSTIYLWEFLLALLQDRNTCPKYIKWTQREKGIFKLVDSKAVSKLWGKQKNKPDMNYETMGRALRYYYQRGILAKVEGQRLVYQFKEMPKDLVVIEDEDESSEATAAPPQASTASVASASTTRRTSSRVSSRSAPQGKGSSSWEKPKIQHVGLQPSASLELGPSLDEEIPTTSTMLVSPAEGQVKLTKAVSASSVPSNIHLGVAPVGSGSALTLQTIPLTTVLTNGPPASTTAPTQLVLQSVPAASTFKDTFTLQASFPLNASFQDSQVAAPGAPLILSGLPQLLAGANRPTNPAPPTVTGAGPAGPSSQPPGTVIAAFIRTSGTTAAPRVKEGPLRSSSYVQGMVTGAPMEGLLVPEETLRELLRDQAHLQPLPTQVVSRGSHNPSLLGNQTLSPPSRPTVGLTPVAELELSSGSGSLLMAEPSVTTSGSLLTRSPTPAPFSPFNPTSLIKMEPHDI
Sequence of ETV5 (P41161 whole entry): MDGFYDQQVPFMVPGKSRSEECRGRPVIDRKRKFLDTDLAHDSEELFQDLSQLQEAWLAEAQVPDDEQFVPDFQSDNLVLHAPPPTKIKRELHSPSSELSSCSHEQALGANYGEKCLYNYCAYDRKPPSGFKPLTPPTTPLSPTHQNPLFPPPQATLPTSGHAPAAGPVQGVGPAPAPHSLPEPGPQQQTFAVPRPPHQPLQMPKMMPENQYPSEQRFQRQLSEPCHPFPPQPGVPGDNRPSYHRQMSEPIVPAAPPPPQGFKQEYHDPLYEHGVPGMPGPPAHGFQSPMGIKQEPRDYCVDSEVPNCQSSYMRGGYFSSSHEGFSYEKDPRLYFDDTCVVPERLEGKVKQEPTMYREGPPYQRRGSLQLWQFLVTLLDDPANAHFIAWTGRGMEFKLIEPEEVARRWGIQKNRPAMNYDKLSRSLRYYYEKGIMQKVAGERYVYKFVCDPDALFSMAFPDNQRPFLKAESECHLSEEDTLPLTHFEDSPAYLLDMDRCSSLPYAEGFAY
Sequence of HSF1 (Q00613 whole entry): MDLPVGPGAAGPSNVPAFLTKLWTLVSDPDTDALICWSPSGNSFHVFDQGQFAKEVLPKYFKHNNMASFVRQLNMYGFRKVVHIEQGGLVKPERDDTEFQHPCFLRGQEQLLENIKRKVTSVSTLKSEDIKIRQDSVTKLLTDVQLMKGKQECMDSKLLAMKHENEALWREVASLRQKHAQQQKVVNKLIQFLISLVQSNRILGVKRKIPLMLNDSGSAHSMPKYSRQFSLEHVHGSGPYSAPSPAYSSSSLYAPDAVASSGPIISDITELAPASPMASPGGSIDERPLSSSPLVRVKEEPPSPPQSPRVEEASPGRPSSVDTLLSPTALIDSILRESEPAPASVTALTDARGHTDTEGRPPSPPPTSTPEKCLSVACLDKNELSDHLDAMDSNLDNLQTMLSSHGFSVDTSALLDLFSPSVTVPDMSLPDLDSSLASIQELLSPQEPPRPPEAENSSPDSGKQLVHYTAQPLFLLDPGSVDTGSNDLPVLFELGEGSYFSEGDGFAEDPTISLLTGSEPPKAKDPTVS
Sequence of ETV1 (P50549 whole entry): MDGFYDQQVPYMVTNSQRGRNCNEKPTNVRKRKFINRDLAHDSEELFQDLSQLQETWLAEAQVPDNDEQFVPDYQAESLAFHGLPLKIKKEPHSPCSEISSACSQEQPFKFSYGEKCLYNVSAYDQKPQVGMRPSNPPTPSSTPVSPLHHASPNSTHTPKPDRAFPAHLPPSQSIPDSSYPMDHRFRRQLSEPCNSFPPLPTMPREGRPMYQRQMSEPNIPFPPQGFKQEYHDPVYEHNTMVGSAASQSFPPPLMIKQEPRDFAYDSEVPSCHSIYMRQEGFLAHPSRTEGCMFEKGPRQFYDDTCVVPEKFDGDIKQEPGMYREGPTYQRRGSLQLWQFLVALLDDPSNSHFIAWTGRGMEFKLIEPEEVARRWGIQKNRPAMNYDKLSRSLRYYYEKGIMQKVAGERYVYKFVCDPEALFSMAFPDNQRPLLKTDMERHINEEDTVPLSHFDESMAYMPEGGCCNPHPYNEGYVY
Sequence of CRX (O43186 whole entry): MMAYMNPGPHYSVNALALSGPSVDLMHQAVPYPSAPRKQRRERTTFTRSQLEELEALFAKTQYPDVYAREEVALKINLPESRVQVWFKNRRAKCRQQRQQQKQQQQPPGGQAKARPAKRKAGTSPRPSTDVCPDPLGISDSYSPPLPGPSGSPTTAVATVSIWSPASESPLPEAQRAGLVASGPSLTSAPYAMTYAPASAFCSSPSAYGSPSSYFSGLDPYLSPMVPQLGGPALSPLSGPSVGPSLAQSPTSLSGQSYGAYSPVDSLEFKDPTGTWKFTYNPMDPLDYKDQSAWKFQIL
Sequence of SPIB (Q01892 whole entry): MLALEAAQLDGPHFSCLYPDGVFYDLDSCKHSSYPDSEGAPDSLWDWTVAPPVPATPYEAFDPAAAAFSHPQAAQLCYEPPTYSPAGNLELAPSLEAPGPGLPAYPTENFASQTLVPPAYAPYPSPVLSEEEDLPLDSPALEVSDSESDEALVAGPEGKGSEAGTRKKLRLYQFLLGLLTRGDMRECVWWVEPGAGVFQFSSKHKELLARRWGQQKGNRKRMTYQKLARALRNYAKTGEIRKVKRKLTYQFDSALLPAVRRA
Sequence of ELF1 (P32519 whole entry): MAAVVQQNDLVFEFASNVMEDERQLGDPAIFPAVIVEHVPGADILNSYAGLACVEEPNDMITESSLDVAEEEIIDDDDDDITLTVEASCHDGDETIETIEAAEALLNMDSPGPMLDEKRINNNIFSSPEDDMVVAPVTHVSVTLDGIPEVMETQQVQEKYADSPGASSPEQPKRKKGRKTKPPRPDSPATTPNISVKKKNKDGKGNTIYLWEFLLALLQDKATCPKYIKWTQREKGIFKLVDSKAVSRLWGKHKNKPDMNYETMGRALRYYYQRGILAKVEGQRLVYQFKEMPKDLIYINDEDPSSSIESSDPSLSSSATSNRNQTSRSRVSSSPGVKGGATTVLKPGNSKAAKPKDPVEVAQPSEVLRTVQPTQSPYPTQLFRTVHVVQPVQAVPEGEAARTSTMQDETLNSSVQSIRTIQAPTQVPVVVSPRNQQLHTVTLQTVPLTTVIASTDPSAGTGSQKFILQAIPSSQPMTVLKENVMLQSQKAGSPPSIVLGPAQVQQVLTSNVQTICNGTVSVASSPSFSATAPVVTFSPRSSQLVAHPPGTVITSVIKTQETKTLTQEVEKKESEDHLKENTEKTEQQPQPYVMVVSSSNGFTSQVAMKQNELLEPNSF

Sequence: TGGCAT
- binding signal (FLI1): 1.23 fold enrichment (6-mer frequency, TF over GST control)
- binding signal (ELK1): 1.2 fold enrichment (6-mer frequency, TF over GST control)
- binding signal (GABPA): 1.2 fold enrichment (6-mer frequency, TF over GST control)
- binding signal (ERG): 1.14 fold enrichment (6-mer frequency, TF over GST control)
- binding signal (ELF1): 1.17 fold enrichment (6-mer frequency, TF over GST control)
- binding signal (EHF): 1.12 fold enrichment (6-mer frequency, TF over GST control)
- binding signal (SPI1): 1.11 fold enrichment (6-mer frequency, TF over GST control)
- binding signal (SPIB): 1.07 fold enrichment (6-mer frequency, TF over GST control)
- binding signal (ELK3): 1.13 fold enrichment (6-mer frequency, TF over GST control)
- binding signal (FEV): 1.3 fold enrichment (6-mer frequency, TF over GST control)
- binding signal (ETV5): 1.13 fold enrichment (6-mer frequency, TF over GST control)
- binding signal (HSF1): 1.26 fold enrichment (6-mer frequency, TF over GST control)
- binding signal (SPIC): 1.24 fold enrichment (6-mer frequency, TF over GST control)
- binding signal (ELF4): 1.18 fold enrichment (6-mer frequency, TF over GST control)
- binding signal (ELK4): 1.21 fold enrichment (6-mer frequency, TF over GST control)
- binding signal (ETV2): 1.37 fold enrichment (6-mer frequency, TF over GST control)
- binding signal (ELF3): 1.24 fold enrichment (6-mer frequency, TF over GST control)
- binding signal (CRX): 1.21 fold enrichment (6-mer frequency, TF over GST control)
- binding signal (ETV1): 1.18 fold enrichment (6-mer frequency, TF over GST control)
